The values below come from ChEMBL document CHEMBL2218924, “A broad activity screen in support of a chemogenomic map for kinase signalling research and drug discovery” (Biochem J, 2013).

Molecules are shown by their SMILES.

In experiment [1] the target is T1, Serine/threonine-protein kinase TAO3 (Homo sapiens) (UniProt Q9H2K8).
T1 sequence (whole entry): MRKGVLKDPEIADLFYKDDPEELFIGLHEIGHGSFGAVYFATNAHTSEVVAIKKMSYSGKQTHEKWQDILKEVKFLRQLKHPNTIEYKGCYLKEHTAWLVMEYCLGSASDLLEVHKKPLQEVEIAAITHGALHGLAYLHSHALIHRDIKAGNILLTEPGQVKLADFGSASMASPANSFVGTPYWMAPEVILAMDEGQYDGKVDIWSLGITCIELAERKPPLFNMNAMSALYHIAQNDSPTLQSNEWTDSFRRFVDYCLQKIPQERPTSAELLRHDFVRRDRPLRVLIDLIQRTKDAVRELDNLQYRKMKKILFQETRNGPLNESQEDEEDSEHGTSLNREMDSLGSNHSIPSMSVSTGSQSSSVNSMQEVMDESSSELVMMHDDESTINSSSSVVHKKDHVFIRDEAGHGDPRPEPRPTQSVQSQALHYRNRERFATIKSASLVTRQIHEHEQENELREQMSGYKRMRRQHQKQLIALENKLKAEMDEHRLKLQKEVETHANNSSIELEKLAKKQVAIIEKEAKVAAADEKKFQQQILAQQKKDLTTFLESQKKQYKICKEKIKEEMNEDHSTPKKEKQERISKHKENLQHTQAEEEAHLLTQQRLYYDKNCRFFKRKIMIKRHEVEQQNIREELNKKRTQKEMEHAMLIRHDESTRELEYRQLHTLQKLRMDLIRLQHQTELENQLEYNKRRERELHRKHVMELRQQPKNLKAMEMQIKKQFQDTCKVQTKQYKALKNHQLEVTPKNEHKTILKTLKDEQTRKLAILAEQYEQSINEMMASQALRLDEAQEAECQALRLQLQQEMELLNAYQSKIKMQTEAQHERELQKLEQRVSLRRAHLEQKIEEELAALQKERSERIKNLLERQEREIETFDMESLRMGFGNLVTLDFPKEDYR
To be noted: at 10 µM.

For experiment [2], the target named is T2, Serine/threonine-protein kinase TBK1 (Homo sapiens) (UniProt Q9UHD2).
T2 sequence (whole entry): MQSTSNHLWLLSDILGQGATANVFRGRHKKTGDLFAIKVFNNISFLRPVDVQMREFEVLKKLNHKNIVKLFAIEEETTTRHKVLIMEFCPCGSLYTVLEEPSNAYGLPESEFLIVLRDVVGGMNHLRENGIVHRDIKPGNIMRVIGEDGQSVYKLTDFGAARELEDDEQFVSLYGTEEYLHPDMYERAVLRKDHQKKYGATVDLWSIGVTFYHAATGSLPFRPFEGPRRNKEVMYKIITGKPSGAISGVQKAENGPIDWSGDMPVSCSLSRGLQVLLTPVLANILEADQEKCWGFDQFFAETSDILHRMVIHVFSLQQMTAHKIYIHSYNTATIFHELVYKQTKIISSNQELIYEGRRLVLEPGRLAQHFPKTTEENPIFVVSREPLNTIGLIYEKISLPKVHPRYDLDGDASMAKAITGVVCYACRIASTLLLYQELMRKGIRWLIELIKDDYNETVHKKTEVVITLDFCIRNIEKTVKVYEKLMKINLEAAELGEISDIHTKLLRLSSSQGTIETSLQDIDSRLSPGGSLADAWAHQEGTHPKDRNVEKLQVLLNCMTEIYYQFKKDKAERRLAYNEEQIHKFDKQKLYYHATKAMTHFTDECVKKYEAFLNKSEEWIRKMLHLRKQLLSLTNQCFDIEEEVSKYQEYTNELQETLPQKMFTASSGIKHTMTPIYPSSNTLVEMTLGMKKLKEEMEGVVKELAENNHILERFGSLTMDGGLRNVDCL
To be noted: at 1 µM.

In experiment [3] the target is T2, Serine/threonine-protein kinase TBK1 (Homo sapiens). To be noted: at 10 µM.
Experiment [4] addresses T3, TGF-beta receptor type-1 (Homo sapiens) (UniProt P36897).
T3 sequence (whole entry): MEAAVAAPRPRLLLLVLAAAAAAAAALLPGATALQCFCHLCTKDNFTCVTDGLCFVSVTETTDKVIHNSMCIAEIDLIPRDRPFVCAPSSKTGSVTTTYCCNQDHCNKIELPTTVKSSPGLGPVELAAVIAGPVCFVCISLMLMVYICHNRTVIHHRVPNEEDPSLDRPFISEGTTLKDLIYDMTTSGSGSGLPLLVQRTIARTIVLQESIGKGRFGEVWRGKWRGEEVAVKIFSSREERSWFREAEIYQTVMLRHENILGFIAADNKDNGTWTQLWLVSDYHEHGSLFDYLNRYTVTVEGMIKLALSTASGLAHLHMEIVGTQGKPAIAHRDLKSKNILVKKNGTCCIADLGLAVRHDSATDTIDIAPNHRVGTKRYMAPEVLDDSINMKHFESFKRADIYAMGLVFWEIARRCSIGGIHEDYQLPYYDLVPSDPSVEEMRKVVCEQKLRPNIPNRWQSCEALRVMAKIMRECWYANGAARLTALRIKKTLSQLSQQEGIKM
To be noted: at 1 µM.

In experiment [5] the target is T3, TGF-beta receptor type-1 (Homo sapiens). To be noted: at 10 µM.
For experiment [6], the target named is T4, Inhibitor of nuclear factor kappa-B kinase subunit alpha (Homo sapiens) (UniProt O15111).
T4 sequence (whole entry): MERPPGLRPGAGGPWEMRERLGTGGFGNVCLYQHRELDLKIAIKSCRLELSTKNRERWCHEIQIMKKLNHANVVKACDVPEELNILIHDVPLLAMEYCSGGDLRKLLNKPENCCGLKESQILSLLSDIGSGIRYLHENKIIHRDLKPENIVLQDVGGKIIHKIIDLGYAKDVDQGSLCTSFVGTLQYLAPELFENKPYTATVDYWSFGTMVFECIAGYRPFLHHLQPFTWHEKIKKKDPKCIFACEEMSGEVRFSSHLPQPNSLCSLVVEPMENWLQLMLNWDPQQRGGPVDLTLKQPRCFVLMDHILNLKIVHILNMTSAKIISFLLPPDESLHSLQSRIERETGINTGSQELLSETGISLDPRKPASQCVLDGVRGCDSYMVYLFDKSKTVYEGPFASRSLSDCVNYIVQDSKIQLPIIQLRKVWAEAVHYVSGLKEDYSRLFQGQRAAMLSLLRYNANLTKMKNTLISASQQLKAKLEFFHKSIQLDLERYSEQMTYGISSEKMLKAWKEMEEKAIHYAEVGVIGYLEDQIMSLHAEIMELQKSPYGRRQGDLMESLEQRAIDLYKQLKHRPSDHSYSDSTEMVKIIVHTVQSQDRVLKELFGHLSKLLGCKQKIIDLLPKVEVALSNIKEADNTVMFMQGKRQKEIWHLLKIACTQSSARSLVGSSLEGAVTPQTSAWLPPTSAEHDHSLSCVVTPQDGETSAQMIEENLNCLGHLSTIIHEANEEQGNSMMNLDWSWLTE
To be noted: at 10 µM.

In experiment [7] the target is T5, Inhibitor of nuclear factor kappa-B kinase subunit beta (Homo sapiens) (UniProt O14920).
T5 sequence (whole entry): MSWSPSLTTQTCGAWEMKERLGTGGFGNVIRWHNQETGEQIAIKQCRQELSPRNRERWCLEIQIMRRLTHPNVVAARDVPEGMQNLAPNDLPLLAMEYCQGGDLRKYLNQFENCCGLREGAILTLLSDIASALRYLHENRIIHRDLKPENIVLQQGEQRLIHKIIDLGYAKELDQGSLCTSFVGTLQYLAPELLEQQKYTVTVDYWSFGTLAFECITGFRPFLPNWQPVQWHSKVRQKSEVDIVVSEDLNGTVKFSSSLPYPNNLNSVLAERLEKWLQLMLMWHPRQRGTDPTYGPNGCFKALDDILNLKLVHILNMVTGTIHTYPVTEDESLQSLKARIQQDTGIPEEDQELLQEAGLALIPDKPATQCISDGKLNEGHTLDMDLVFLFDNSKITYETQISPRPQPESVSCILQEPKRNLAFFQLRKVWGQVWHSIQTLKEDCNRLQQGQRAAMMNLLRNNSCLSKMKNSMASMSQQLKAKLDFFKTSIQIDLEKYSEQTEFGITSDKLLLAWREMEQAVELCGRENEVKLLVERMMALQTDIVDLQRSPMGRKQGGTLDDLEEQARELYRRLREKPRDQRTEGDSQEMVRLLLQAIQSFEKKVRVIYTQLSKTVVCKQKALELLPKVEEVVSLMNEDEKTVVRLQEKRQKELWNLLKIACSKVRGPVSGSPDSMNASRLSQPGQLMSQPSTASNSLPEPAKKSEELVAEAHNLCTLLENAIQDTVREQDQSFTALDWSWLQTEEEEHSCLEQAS
To be noted: at 1 µM.

For experiment [8], the target named is T5, Inhibitor of nuclear factor kappa-B kinase subunit beta (Homo sapiens). To be noted: at 10 µM.
For experiment [9], the target named is Insulin receptor (Homo sapiens) (UniProt P06213). To be noted: at 1 µM.
Insulin receptor (Homo sapiens), sequence (P06213 28-758 limits assumed): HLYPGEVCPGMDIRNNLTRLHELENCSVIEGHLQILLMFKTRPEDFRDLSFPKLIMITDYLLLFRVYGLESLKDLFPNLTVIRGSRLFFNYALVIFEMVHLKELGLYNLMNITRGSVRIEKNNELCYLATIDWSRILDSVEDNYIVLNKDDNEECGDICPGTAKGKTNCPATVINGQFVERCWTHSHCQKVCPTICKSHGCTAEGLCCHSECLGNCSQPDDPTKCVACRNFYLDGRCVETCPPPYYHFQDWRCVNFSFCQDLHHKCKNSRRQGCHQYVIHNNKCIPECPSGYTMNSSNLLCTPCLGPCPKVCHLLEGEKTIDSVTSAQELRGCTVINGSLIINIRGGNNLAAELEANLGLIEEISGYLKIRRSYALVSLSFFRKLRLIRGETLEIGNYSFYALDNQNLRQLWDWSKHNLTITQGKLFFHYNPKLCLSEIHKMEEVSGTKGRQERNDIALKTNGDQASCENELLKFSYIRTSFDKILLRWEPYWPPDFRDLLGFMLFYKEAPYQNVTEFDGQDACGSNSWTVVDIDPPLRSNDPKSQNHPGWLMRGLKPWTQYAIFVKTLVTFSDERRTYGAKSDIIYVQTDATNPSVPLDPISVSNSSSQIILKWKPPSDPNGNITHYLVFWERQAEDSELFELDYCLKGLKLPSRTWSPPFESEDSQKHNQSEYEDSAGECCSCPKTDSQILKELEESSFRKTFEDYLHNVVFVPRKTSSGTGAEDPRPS
Insulin receptor (Homo sapiens), sequence (P06213 763-1382 limits assumed): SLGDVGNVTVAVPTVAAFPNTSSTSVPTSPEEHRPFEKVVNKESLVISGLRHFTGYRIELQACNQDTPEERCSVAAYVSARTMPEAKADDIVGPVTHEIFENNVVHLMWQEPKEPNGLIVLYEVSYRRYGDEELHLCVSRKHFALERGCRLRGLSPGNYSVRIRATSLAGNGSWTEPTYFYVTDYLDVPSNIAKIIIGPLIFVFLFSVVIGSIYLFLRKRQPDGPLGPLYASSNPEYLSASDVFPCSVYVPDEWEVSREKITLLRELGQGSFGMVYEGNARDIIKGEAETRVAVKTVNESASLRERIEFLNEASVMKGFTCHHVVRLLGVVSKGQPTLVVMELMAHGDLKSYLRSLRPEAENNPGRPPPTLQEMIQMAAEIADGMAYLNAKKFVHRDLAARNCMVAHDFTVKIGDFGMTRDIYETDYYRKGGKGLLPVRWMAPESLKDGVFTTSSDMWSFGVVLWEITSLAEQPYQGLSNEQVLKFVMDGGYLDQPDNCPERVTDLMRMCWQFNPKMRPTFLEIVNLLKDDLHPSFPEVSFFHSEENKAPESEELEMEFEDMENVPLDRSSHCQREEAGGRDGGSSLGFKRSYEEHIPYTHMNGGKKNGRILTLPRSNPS

For the compound `O=C1Nc2ccc(Cl)cc2/C1=C/c1cc(Cl)c(O)c(Cl)c1`, the residual activity came out at 52% in experiment [1]; 59% in [2]; 38% in experiment [3]; 79% in [4]; 42% in experiment [5]; 88% in experiment [6]. Also, the residual activity in [7] stood at 100%; in experiment [8], 67%; in [9] it was 96%.

What is called residual activity is the share of the control activity or signal that is left under treatment. Low readings indicate little activity left, high ones much activity left.
